According to PubChem BioAssay AID1745850 (National Center for Advancing Translational Sciences (NCATS), 2022):
The whole screen tested about 2,100 compounds, of which about 260 (12%) were called active. About 58% were inconclusive and are not listed. The list shows a part of the results. A number with no mark means an inactive call. The call rests on the fitted dose curve; in most records, active means well fitted cell-killing curve with a large enough effect; inconclusive means small, poorly fitted or top-dose-only effect, or effect the other way; inactive means flat fitted curve, though single readings scatter.

test: Viability Counterscreen for Confirmatory qHTS for Inhibitors of ATXN expression; conditions: HEK-293 ATXN2-luc cells viability, CellTiter-Fluor, 24 h; activity change, negative = cytotoxicity: at the top concentration; further: nearly all actives have a fitted effect of over 50% in size
Procedure, shortened: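 Cells with an ATXN2-luciferase reporter were dosed in a dilution series for 24 h at 37 degrees C. Viability was read first with Gly-Phe-AFC at 25 uM final (fluorescence, ex 405/em 540), then SteadyGlo luminescence. Medium-only wells defined 100% inhibition.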
Potency means the concentration at half of the fitted maximal effect.

| SMILES | activity change, negative = cytotoxicity | Potency |
| --- | --- | --- |
| CC(C)Nc1nc(NC(C)C)nc(N(C#N)CCOc2ccc(Cl)cc2Cl)n1 | -19.4% | – |
| Cc1onc(-c2ccccc2)c1C(=O)N/N=C/c1c[nH]c2ccccc12 | -15.8% [at 57.5 µM] | – |
| Cc1cccc(N2CCN(S(=O)(=O)c3ccc4c(c3)C(C)(C)C(=O)N4C)CC2)c1C | -12% [at 57.5 µM] | – |
| O=C(Nc1ccc(NC(=O)c2ccc(Cl)cc2Cl)cc1)c1cccs1 | -22.4% [at 57.5 µM] | – |
| Cn1c(CCc2nc3ccccc3[nH]2)nnc1SCC#N | -10.6% [at 57.5 µM] | – |
| COC(=O)c1c(NC(=O)/C=C/C(=O)O)sc(C)c1-c1ccc(C(C)C)cc1 | – | 28.2 µM (active) |
| CC(C)CC(NC(=O)c1ccc(Cl)cc1)C(=O)OCC(=O)c1ccc2c(c1)NC(=O)CO2 (stereo unspecified) | – | 28.2 µM (active) |
| O=C(Nc1ccc(N2CCOCC2)c(Cl)c1)c1c(F)c(F)c(F)c(F)c1F | -11% | – |
| Cc1nonc1C(=O)N/N=C/c1ccc(O)cc1O | -19% | – |
| Cc1ccc(-c2csc(N3CCN(c4cc5c(cc4Cl)nc(-c4ccncc4)n5CCOCCO)CC3)n2)cc1 | -22.6% [at 57.5 µM] | – |
| CN(C)CCCN(C(=O)c1ccco1)c1nc2cc3c(cc2s1)OCO3 | -18.9% [at 57.5 µM] | – |
| Cc1cc(NC(c2cccnc2)c2ccc3cccnc3c2O)no1 (stereo unspecified) | – | 8.91 µM (active) |
| CCC(=O)OC1(C(C)=O)CCC2C3CCC4=CC(=O)CCC4(C)C3CCC21C (stereo unspecified) | -8.08% [at 57.5 µM] | – |
| CCn1c2ccccc2c2cc(/C=C(/C#N)C(N)=S)ccc21 | -21.4% | – |
| Cn1c(SCC(=O)Nc2cc(Cl)cc(Cl)c2)nnc1-c1ccc2nonc2c1 | -28.1% | – |
| Cc1ccc(-c2nnc(N3CCC(C)CC3)c3ccccc23)cc1C | -27.5% | – |
| CNc1ccccc1C(=O)OC(C)C(=O)Nc1ccc(Cl)cn1 (stereo unspecified) | 5.42% | – |
| C=CCc1ccccc1OCC(O)CN1CCN(CCN2C(=O)c3cccc4cccc(c34)C2=O)CC1 (stereo unspecified) | – | 31.6 µM (active) |
| Cc1ccc(N/C(N)=N/c2nc(C)cc(N3CCCCC3)n2)c(C)c1 | – | 3.16 µM (active) |
| Cn1nc(C(=O)N2CCN(c3ccc(Cl)cc3)CC2)c2c1-c1ccccc1S(=O)(=O)C2 | -12.1% | – |
| CN1CCC[C@H]1CCNc1ccc2c(=O)c3ccccc3n(C)c2c1 | 14.2% [at 57.5 µM] | – |
| CC(C)(C)c1ccc(OCCn2nc(C(=O)O)c3ccccc3c2=O)cc1 | -26.5% [at 57.5 µM] | – |

| SMILES | activity change, negative = cytotoxicity | Potency |
| --- | --- | --- |
| O=C(NCCc1ccccc1)c1ccc2nccnc2c1 | -11.9% | – |
| O=C(/C=C/c1ccc(Cl)cc1)Nc1ccc(CN2CCOCC2)cc1 | -13.1% | – |
| COc1nn(-c2ccccc2)c(=O)c(Cl)c1Cl | – | 2.82 µM (active) |
| CC(C)[C@@H]1CC[C@@H](C)C[C@H]1OC(=O)C[n+]1cc(-c2ccc(Cl)cc2)n2c1CCCCC2 | – | 22.4 µM (active) |
| Cc1cccc(NC(c2ccc(C)s2)c2ccc3ccc(C)nc3c2O)n1 (stereo unspecified) | – | 25.1 µM (active) |
| O=C(c1cc(COc2cccc(C(F)(F)F)c2)on1)N1CCC(c2ccncc2)CC1 | -15.7% | – |
| O=C(Nc1nc(-c2ccc(S(=O)(=O)N3CCOCC3)cc2)cs1)c1ccccc1 | -26.6% | – |
| Cc1cc(SCC(=O)NN)c2cc(Br)ccc2n1 | -20.4% [at 57.5 µM] | – |
| COc1cccc(C2CC(c3c(-c4ccccc4)c4cc(Cl)ccc4[nH]c3=O)=NN2S(C)(=O)=O)c1OC (stereo unspecified) | -18.9% | – |
| O=C(CNC(=O)c1ccccc1Br)N/N=C/c1cc(Br)ccc1O | -2.53% | – |
| O=C(NCC1CC1)c1ccc2c(c1)S(=O)(=O)c1cc(Cl)ccc1C2=O | -16.3% | – |
| COC1=C(c2ccccc2)C(=O)c2ccccc2C1=O | -26.8% | – |
| Cc1nc(N2CCN(Cc3ccc4c(c3)OCO4)CC2)c2oc3ccccc3c2n1 | -27% | – |
| Cc1ccc(C(=O)N/N=C/c2nc3ccccc3n2C)cc1 | -26.8% [at 57.5 µM] | – |
| c1nc(CCO[C@H]2CCCCO2)cc2cc3c(cc12)OCO3 | -10.3% | – |
| CC(C)(C)N(Cc1ccc2c(c1)OCO2)C(=O)/C=C\S(=O)c1ccccc1 (stereo unspecified) | – | 17.8 µM (active) |
| Cc1ccc(N=Nc2ccc(O)c3ncccc23)cc1 | – | 10 µM (active) |
| OCCNc1c2ccccc2nc2c(F)c(F)c(F)c(F)c12 | 19.5% [at 57.5 µM] | – |
| O=C(NCCc1csc(-c2ccc(Cl)cc2)n1)c1ccco1 | -29% [at 57.5 µM] | – |
| CCCCOc1ccccc1NC(=O)Cn1c(-c2nonc2N)nc2ccccc21 | – | 11.2 µM (active) |
| C=CCNc1oc(-c2ccc(Cl)cc2)nc1C#N | -6.31% [at 57.5 µM] | – |
| C/C(=N\NC(=O)c1cc(-c2cccnc2)nc2ccccc12)c1ccc(O)cc1O | – | 11.2 µM (active) |

| SMILES | activity change, negative = cytotoxicity | Potency |
| --- | --- | --- |
| NNc1nc(N)c2c(n1)-c1ccccc1CC21CCCC1 | -20.9% [at 57.5 µM] | – |
| O=C(N/N=C\c1c(O)ccc2ccccc12)c1ccc(S(=O)(=O)N2CCCCC2)cc1 | -12.7% [at 57.5 µM] | – |
| COc1cc2c(cc1OC)C(C)N(C(=O)c1cc3c(s1)-c1ccccc1OC3)CC2 (stereo unspecified) | -24.3% [at 57.5 µM] | – |
| Cc1ccc(Sc2nnc(Cc3ccccc3)c3ccccc23)cc1 | -20.7% [at 57.5 µM] | – |
| COc1ccc2c(c1)C(SCC(=O)NCCc1ccc(Cl)cc1)CC(C)(C)O2 (stereo unspecified) | -8.85% | – |
| C=CCn1cnc2c(c1=O)c1nc3ccccc3nc1n2/N=C/c1cc(OC)c(OC)c(OC)c1 | – | 20 µM (active) |
| Cc1nn2c(NCc3ccccn3)c3c(nc2c1-c1ccccc1)CCC3 | – | 11.2 µM (active) |
| Cn1c(=O)c2cc(NC(=O)Nc3cccnc3)ccc2n1Cc1ccc(Cl)cc1 | -14.8% [at 57.5 µM] | – |
| O=C(CN1CCCc2ccccc21)N/N=C/c1ccccc1O | -21.2% | – |
| CCCc1cc(C(=O)Nc2ccc(C(=O)c3ccc(C)cc3)cc2)n(C)n1 | -29% | – |
| Cc1cccc(NC(=O)CCC(=O)N/N=C/c2ccc(O)cc2O)c1 | -20.9% | – |
| CCn1c(C)nc2cc(C(=O)N/N=C/c3cccc(OC)c3O)ccc21 | -17.1% | – |
| CCc1nc2c(OCc3ccc(Cl)cc3Cl)cccn2c1N(C=O)Cc1ccc(OC)cc1 | -19.5% | – |
| COc1ccc(Oc2c(Cl)cnn(-c3ccccc3)c2=O)cc1 | – | 3.16 µM (active) |
| Cc1cc(O)c(C(C)C)cc1N=Cc1ccccc1[N+](=O)[O-] | -7.78% [at 57.5 µM] | – |
| Cc1cc(C)nc(/N=C(\N)Nc2ccc(C(C)C)cc2)n1 | -22.8% | – |
| O=C(CCc1ccccc1)N/N=C/c1cc(Br)ccc1O | -17.3% | – |
| COCC(C)n1c(C)cc(C(=O)COC(=O)c2cccn2C)c1C (stereo unspecified) | 4.04% | – |
| Cc1ccc2nc(NNC(=O)c3ccc(S(=O)(=O)N4CCc5ccccc5C4)cc3)sc2c1 | – | 10 µM (active) |
| C[C@@H]1CC=C[C@@H]2[C@H]1C(=O)N(Cc1ccccc1)[C@H]2c1ccccc1Br | -29.3% [at 57.5 µM] | – |
| COc1cc(-c2ccc3sc(-c4ccsc4)c(C#CCO)c3c2)cc(OC)c1OC | – | 22.4 µM (active) |
| Cc1nc2ncnn2c(N2CCN(c3cccc(C(F)(F)F)c3)CC2)c1C | -26.9% | – |
